Experimental data published in publication PMC5700166.
Changes are numbered by the printed parent chain.

How the values were obtained:
Test in all cases: protein-binding microarray (PBM); PBM: ~300 nM protein, 6 mM HEPES pH 7.8, 80 mM KCl, 0.5 mM EDTA, 0.5 mM EGTA, 6% glycerol, 35 ng/ul poly-dIdC, 1% milk, 1 h, room temperature; Ap Aiptasia and Nv Nematostella (sea anemones) / Co Capsaspora / Aq Amphimedon (sponge) / Dm Drosophila / Hu human; RHD is the Rel homology domain; high values mean tight binding
Details in all cases: dsDNA, one strand shown
GST-Ap-NF-kB RHD = molecular target: T1, GST-Ap-NF-kB RHD (Exaiptasia pallida (Aiptasia), UniProt A0A913YAJ5 2-422)
T1 sequence: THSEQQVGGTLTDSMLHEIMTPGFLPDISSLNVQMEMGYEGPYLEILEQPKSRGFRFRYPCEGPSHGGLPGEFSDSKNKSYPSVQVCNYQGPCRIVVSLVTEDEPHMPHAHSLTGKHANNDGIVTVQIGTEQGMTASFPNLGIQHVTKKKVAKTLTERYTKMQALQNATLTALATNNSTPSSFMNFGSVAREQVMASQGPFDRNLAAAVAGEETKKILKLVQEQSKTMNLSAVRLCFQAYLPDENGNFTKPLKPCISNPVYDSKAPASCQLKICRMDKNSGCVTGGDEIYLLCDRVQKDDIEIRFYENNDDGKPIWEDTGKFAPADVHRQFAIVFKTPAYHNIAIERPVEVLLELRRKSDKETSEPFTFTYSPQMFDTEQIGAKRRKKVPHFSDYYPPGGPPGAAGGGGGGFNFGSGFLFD

[1] = molecular target: T2, GST-Nv-NF-kB (Cys allele) (Nematostella vectensis, UniProt E5G601 2-411)
T2 sequence: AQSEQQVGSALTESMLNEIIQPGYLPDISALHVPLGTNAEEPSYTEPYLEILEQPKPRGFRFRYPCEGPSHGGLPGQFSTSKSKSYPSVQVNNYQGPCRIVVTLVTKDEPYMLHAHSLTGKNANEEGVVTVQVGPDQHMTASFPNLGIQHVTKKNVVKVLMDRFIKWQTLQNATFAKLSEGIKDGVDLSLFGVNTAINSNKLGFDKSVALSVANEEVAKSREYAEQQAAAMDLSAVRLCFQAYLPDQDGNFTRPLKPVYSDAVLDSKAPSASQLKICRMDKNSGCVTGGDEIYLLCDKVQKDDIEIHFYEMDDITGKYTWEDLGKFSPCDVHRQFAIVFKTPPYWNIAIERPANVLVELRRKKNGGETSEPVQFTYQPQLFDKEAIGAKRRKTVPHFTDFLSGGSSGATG

GST-Dm-Relish = molecular target: T3, GST-Dm-Relish (Drosophila melanogaster, UniProt Q94527 99-473)
T3 sequence: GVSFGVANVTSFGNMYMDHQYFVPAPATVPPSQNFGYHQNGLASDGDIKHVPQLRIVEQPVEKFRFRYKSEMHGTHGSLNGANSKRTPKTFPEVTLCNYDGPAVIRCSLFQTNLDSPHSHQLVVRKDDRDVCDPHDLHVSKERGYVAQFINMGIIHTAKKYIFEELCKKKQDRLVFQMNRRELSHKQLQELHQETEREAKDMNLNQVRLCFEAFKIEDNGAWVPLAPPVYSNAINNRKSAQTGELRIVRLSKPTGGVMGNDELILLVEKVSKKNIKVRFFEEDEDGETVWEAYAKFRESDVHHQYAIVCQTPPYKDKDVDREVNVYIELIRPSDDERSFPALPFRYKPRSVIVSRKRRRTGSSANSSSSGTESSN

GST-Aq-NF-kB = molecular target: T4, GST-Aq-NF-kB (Amphimedon queenslandica, UniProt A9Y5G7 2-389)
T4 sequence: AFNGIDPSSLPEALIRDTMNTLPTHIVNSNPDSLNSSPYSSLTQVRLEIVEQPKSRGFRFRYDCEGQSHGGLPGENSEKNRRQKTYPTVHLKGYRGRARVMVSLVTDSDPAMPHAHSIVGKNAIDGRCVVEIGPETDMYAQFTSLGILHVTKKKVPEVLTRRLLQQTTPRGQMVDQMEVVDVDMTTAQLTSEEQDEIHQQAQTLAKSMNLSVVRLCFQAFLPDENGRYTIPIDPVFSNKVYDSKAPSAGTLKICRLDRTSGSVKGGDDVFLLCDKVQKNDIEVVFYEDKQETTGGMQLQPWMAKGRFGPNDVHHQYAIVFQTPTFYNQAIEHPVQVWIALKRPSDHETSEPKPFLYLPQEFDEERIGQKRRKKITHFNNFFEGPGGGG

GST-Co-NF-kB = molecular target: T5, GST-Co-NF-kB (Capsaspora owczarzaki, UniProt F1ARL5 200-546)
T5 sequence: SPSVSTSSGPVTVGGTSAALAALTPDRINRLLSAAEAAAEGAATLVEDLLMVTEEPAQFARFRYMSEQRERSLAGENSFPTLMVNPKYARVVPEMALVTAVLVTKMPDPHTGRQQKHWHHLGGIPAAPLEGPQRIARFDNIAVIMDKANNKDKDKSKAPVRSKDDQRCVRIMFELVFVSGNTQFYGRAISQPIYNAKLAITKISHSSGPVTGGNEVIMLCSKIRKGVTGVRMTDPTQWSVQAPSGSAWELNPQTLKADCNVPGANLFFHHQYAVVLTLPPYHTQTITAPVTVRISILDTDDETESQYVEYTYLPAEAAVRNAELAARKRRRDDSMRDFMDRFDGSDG

[2] = molecular target: T6, GST-Nv-NF-kB (Ser allele) (Nematostella vectensis, UniProt A7UNT2 2-411)
T6 sequence: T2 sequence with Q21R, C66S, S207N, E215Q, V217A, E225K, A268E, D399E

CCGATTAACATCAGGTAATCCCATGATGTTAATCGGGTCTTGATTCGCTTGACGCTGCTG
binding signal (GST-Ap-NF-kB RHD): 2.95 z-score | binding signal [1]: 1.6 z-score | binding signal (GST-Dm-Relish): 6.13 z-score | binding signal (GST-Aq-NF-kB): 3.49 z-score

CCGATTAACATCAGGAAAACCCATGATGTTAATCGGGTCTTGATTCGCTTGACGCTGCTG
binding signal (GST-Ap-NF-kB RHD): 2.63 z-score | binding signal [1]: 2.25 z-score | binding signal (GST-Dm-Relish): 4.78 z-score | binding signal (GST-Aq-NF-kB): 4.02 z-score

CCGATTAACATCAGGGATTTTGATGATGTTAATCGGGTCTTGATTCGCTTGACGCTGCTG
binding signal (GST-Ap-NF-kB RHD): 3.17 z-score | binding signal [1]: 2.95 z-score | binding signal (GST-Dm-Relish): 4.91 z-score | binding signal (GST-Aq-NF-kB): 2.87 z-score

CCGATTAACATCAGAAATTTACCTGATGTTAATCGGGTCTTGATTCGCTTGACGCTGCTG
binding signal (GST-Ap-NF-kB RHD): 1.1 z-score | binding signal [1]: 2.05 z-score | binding signal (GST-Dm-Relish): 2.77 z-score | binding signal (GST-Aq-NF-kB): 2.09 z-score

CCGATTAACATCAAGGAAAACCCTGATGTTAATCGGGTCTTGATTCGCTTGACGCTGCTG
binding signal (GST-Ap-NF-kB RHD): 2.67 z-score | binding signal [1]: 2.33 z-score | binding signal (GST-Dm-Relish): 4.56 z-score | binding signal (GST-Aq-NF-kB): 4.66 z-score

CCGATTAACATCAAAAATTTACCTGATGTTAATCGGGTCTTGATTCGCTTGACGCTGCTG
binding signal (GST-Ap-NF-kB RHD): 1.32 z-score | binding signal [1]: 3.04 z-score | binding signal (GST-Dm-Relish): 4.45 z-score | binding signal (GST-Aq-NF-kB): 2.7 z-score

CCGATTAACATCAAGGGCTTCCCTGATGTTAATCGGGTCTTGATTCGCTTGACGCTGCTG
binding signal (GST-Ap-NF-kB RHD): 1.53 z-score | binding signal [1]: 1.82 z-score | binding signal (GST-Dm-Relish): 7.18 z-score | binding signal (GST-Aq-NF-kB): 3.85 z-score

CCGATTAACATCAAGAAATTACCTGATGTTAATCGGGTCTTGATTCGCTTGACGCTGCTG
binding signal (GST-Ap-NF-kB RHD): 1.26 z-score | binding signal [1]: 2.74 z-score | binding signal (GST-Dm-Relish): 3.19 z-score | binding signal (GST-Aq-NF-kB): 2.27 z-score

CCGATTAACATCAACAAAGTCCCTGATGTTAATCGGGTCTTGATTCGCTTGACGCTGCTG
binding signal (GST-Ap-NF-kB RHD): 4.89 z-score | binding signal [1]: 5.37 z-score | binding signal (GST-Dm-Relish): 5.26 z-score | binding signal (GST-Aq-NF-kB): 4.25 z-score

CCGATTAACATCAGGGCATTACCTGATGTTAATCGGGTCTTGATTCGCTTGACGCTGCTG
binding signal (GST-Ap-NF-kB RHD): 1.29 z-score | binding signal [1]: 1.87 z-score | binding signal (GST-Dm-Relish): 3.33 z-score | binding signal (GST-Aq-NF-kB): 4.51 z-score

CCGATTAACATCAGGAATAACCCTGATGTTAATCGGGTCTTGATTCGCTTGACGCTGCTG
binding signal (GST-Ap-NF-kB RHD): 1.87 z-score | binding signal [1]: 2.62 z-score | binding signal (GST-Dm-Relish): 3.23 z-score | binding signal (GST-Aq-NF-kB): 5.81 z-score

CCGATTAACATCAGGAAATGCCCTGATGTTAATCGGGTCTTGATTCGCTTGACGCTGCTG
binding signal (GST-Ap-NF-kB RHD): 1.98 z-score | binding signal [1]: 3.05 z-score | binding signal (GST-Dm-Relish): 1.68 z-score | binding signal (GST-Aq-NF-kB): 5.41 z-score

CCGATTAACATCAGGGAGAGCCCTGATGTTAATCGGGTCTTGATTCGCTTGACGCTGCTG
binding signal (GST-Ap-NF-kB RHD): 3.06 z-score | binding signal [1]: 3.59 z-score | binding signal (GST-Dm-Relish): 1.82 z-score | binding signal (GST-Aq-NF-kB): 6.26 z-score

CCGATTAACATCAAAAAATACCATGATGTTAATCGGGTCTTGATTCGCTTGACGCTGCTG
binding signal (GST-Ap-NF-kB RHD): 1.11 z-score | binding signal [1]: 1.58 z-score | binding signal (GST-Dm-Relish): 4.53 z-score | binding signal (GST-Aq-NF-kB): 2.23 z-score

CCGATTAACATCACGGTACTTCCTGATGTTAATCGGGTCTTGATTCGCTTGACGCTGCTG
binding signal (GST-Ap-NF-kB RHD): 2.38 z-score | binding signal [1]: 2.66 z-score | binding signal (GST-Dm-Relish): 7.59 z-score | binding signal (GST-Aq-NF-kB): 2.93 z-score

CCGATTAACATCAAGGGAAGCCCTGATGTTAATCGGGTCTTGATTCGCTTGACGCTGCTG
binding signal (GST-Ap-NF-kB RHD): 2.12 z-score | binding signal [1]: 1.83 z-score | binding signal (GST-Dm-Relish): 7.5 z-score | binding signal (GST-Aq-NF-kB): 3.99 z-score

CCGATTAACATCAGAAAATGCCCTGATGTTAATCGGGTCTTGATTCGCTTGACGCTGCTG
binding signal (GST-Ap-NF-kB RHD): 1.93 z-score | binding signal [1]: 2.33 z-score | binding signal (GST-Dm-Relish): 2.42 z-score | binding signal (GST-Aq-NF-kB): 3.47 z-score

CCGATTAACATCAGGAATCCCACTGATGTTAATCGGGTCTTGATTCGCTTGACGCTGCTG
binding signal (GST-Ap-NF-kB RHD): 1.73 z-score | binding signal [1]: 1.37 z-score | binding signal (GST-Dm-Relish): 8.1 z-score | binding signal (GST-Aq-NF-kB): 1.75 z-score

CCGATTAACATCAGGGACTTACCTGATGTTAATCGGGTCTTGATTCGCTTGACGCTGCTG
binding signal (GST-Ap-NF-kB RHD): 5.1 z-score | binding signal [1]: 7 z-score | binding signal (GST-Dm-Relish): 7.96 z-score | binding signal (GST-Aq-NF-kB): 8.29 z-score

CCGATTAACATCAAAATTTCACCTGATGTTAATCGGGTCTTGATTCGCTTGACGCTGCTG
binding signal (GST-Ap-NF-kB RHD): 1.14 z-score | binding signal [1]: 2.14 z-score | binding signal (GST-Dm-Relish): 2.34 z-score | binding signal (GST-Aq-NF-kB): 1.7 z-score

CCGATTAACATCACGGAAAACCCTGATGTTAATCGGGTCTTGATTCGCTTGACGCTGCTG
binding signal (GST-Ap-NF-kB RHD): 2.23 z-score | binding signal [1]: 2.07 z-score | binding signal (GST-Dm-Relish): 3.69 z-score | binding signal (GST-Aq-NF-kB): 4.81 z-score

CCGATTAACATCAGGAGTTTACCTGATGTTAATCGGGTCTTGATTCGCTTGACGCTGCTG
binding signal (GST-Ap-NF-kB RHD): 1.12 z-score | binding signal [1]: 1.18 z-score | binding signal (GST-Dm-Relish): 3.24 z-score | binding signal (GST-Aq-NF-kB): 2.87 z-score

CCGATTAACATCAGGGCTTTACCTGATGTTAATCGGGTCTTGATTCGCTTGACGCTGCTG
binding signal (GST-Ap-NF-kB RHD): 1.07 z-score | binding signal [1]: 2.29 z-score | binding signal (GST-Dm-Relish): 5.69 z-score | binding signal (GST-Aq-NF-kB): 3.97 z-score

CCGATTAACATCAGGGATTCCAATGATGTTAATCGGGTCTTGATTCGCTTGACGCTGCTG
binding signal (GST-Ap-NF-kB RHD): 1.68 z-score | binding signal [1]: 1 z-score | binding signal (GST-Dm-Relish): 5.16 z-score | binding signal (GST-Aq-NF-kB): 1.78 z-score

CCGATTAACATCAGGAAAACACCTGATGTTAATCGGGTCTTGATTCGCTTGACGCTGCTG
binding signal (GST-Ap-NF-kB RHD): 2.56 z-score | binding signal [1]: 3.6 z-score | binding signal (GST-Dm-Relish): 3.1 z-score | binding signal (GST-Aq-NF-kB): 5.13 z-score

CCGATTAACATCAGGACACCCCATGATGTTAATCGGGTCTTGATTCGCTTGACGCTGCTG
binding signal (GST-Ap-NF-kB RHD): 1.22 z-score | binding signal (GST-Co-NF-kB): 1.49 z-score | binding signal (GST-Dm-Relish): 1.93 z-score | binding signal (GST-Aq-NF-kB): 1.61 z-score

CCGATTAACATCACGGGGGGGGATGATGTTAATCGGGTCTTGATTCGCTTGACGCTGCTG
binding signal (GST-Ap-NF-kB RHD): 6.27 z-score | binding signal [2]: 5.38 z-score | binding signal (GST-Co-NF-kB): 7.62 z-score | binding signal (GST-Dm-Relish): 5.35 z-score | binding signal (GST-Aq-NF-kB): 5.29 z-score
